Measured potencies and affinities stand elsewhere. Activity calls are given as the source filed them.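 How the source made its calls: active means growth signal falls, with fitted half-maximal dose at most ten times the top valid dose; inconclusive means flat curve with a partial drop, or a poorly fitting curve; inactive means the rest, including compounds that raise signal.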

A short description of the assay: single-agent toxicity toward C. albicans – CaCi-2 strain, no fluconazole, dry powder, set 4, counter-screen for reversing antifungal drug resistance, dose response (AID 488932). The following applies: C. albicans CaCi-2 (fluconazole-resistant clinical isolate) growth, Alamar Blue, 48 h; series mostly up to 26 µM. Background: Counterscreens check selectivity or assay interference.
For `O=C(c1ccc(Cl)cc1)N1CCN(c2cccc(C(F)(F)F)n2)CC1`, the outcome was inactive. For `O=C(c1ccc(Cl)cc1)N1CCNCC1`, the outcome was inactive.

Take `O=C(c1ccc(Cl)cc1)N1CCN(c2ccnc3ccccc23)CC1`: the outcome was inactive. Consider `O=C(c1cccc(Cl)c1)N1CCN(c2ccnc3cc(Cl)ccc23)CC1`, for which the outcome was inactive.

With `CC1CN(c2ccnc3cc(Cl)ccc23)CCN1C(=O)c1ccc(Cl)cc1` (centres undefined), the result was inactive. As for `Cc1cccc(N2CCN(C(=O)c3ccc(Cl)cc3)CC2)n1`, the outcome was inactive.

With `O=C(c1ccc(Cl)cc1)N1CCN(c2ncccn2)CC1`, the outcome was inactive.

As to `COc1cccnc1N1CCN(C(=O)c2ccc(Cl)cc2)CC1`, the result was inactive. Take `Clc1ccc2c(N3CCNCC3)ccnc2c1`: the outcome was inactive.

Take `O=C(c1ccc(Cl)cc1)N1CCN(c2ccc(Cl)cc2)CC1`: the outcome was inactive. Take `O=C(c1cccs1)N1CCN(c2ccnc3cc(Cl)ccc23)CC1`: the result was inactive. In the case of `O=C(c1ccc(Cl)cc1)N1CCN(c2nc3ccccc3o2)CC1`, the result was inactive. Consider `O=C(c1ccc(Cl)cc1)C1CCN(c2ccnc3cc(Cl)ccc23)CC1`, for which the result was inactive.

Regarding `O=C(c1ccc(Cl)cn1)N1CCN(c2ccnc3cc(Cl)ccc23)CC1`, the outcome was inactive.

As for `CCCCNC(=O)N1CCN(c2ccnc3cc(Cl)ccc23)CC1`, the outcome was inactive. Regarding `O=C(c1ccc(F)cc1)N1CCN(c2ccnc3cc(Cl)ccc23)CC1`, the outcome was inactive. `O=C(c1ccc(Cl)cc1)N1CCN(c2ccnc3ccc(Cl)cc23)CC1`: the outcome was inactive. Consider `O=C(c1ccccc1)N1CCN(c2ccnc3cc(Cl)ccc23)CC1`, for which the outcome was inactive. As to `COc1ccc(OC)c2c(C)cc(N3CCN(C(=O)c4ccc(Cl)cc4)CC3)nc12`, the result was inactive.

The record behind these values is PubChem BioAssay AID488932 (Broad Institute, 2010).
